Drawing on article PMC5540273 (PLoS ONE, 2017), this text covers Kd for five compounds.
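Note: kd values determined as follow-up on hits from a single-replicate KINOMEscan panel screen.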

As a reminder, the Kd is the equilibrium constant for the complex coming apart. Higher therefore signals a looser complex. For the compound `CS(=O)(=O)CCNCc1nc(-c2ccc3ncnc(Nc4ccc5c(cnn5Cc5ccccc5)c4)c3c2)cs1.Cl.Cl` [GW569716], the Kd in the test with CDKL3 is over 10 µM. On the same count and under the same terms, as for `Cn1cncc1C(=O)NC1CCN(c2ccnc(Nc3ccc(F)cc3)n2)C1` (centres unmarked) [GSK1379717], the figure is over 10 µM. Turning to `O=C(Nc1n[nH]c2nc(-c3ccco3)c(Br)cc12)C1CCN(Cc2ccccc2)C1.O=C(O)[C@H](O)[C@@H](O)C(=O)O` (centres unmarked) [SB-742034], the equilibrium dissociation constant (Kd) in the test with CDKL5 was 1.1 µM. `COc1ccc(Nc2nccc(N3CCC(NC(=O)C(C)c4ccc(Cl)cc4)CC3)n2)cc1` (centres unmarked) [GSK1379812] returned a Kd with CDKL5 of over 10 µM. For `Cc1ccc(NC(=O)Nc2ccc(Cl)c(C(F)(F)F)c2)cc1-c1ccc(C(=O)Nc2ccncc2)cc1` [GSK1398470], in the test with CIT, the Kd amounted to 0.38 µM.
